Whole data set: some 8,300 sequences, median “log2 fold change of degron read counts, EGFP-low vs EGFP+ sorted cells (limma voom), compound-induced degradation” near -1.1, cut for the highest 2% near 3.2. The list comes from a sample in which the highest values are over-represented; it also holds similar and randomly drawn sequences.
T1: CRBN, Q96SW2
T1 chain: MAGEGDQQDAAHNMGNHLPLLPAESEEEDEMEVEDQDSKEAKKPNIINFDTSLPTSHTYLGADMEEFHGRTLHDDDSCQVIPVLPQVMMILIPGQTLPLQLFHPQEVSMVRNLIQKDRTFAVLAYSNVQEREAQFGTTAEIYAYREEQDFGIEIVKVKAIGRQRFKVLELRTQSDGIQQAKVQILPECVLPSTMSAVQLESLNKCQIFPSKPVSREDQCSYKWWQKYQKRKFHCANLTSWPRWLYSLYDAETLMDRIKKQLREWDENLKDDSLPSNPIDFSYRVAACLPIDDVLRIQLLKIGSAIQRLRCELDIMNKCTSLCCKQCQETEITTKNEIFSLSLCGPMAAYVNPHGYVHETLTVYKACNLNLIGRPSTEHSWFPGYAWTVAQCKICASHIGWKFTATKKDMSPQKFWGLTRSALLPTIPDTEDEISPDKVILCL


Biological target: T1, CRBN, Q96SW2
Test: log2 fold change of degron read counts, EGFP-low vs EGFP+ sorted cells (limma voom), compound-induced degradation; higher = more compound-induced degradation of the degron-EGFP fusion; degrons are variants of IKZF1/3 zinc finger 2; compound dose not given here
Details: Jurkat, 18 h
[1] = compound: compound 19 (5-tert-butyl-thalidomide)
[2] = compound: compound 22 (5-morpholino-thalidomide)
[3] = compound: compound 33 (diphenyl IMiD analogue)
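Note: pooled lentiviral library of zinc finger degron-EGFP fusions in mCherry-positive Jurkat cells, FACS-sorted after compound exposure, with degron abundance counted by next-generation sequencing.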

Row | Sequence | log2 fold change of degron read counts [1] | log2 fold change of degron read counts [2] | log2 fold change of degron read counts [3] | log2 fold change of degron read counts (compound: thalidomide)
1 | FWCPICGHYFTQKGNLLRHIKL [46F_47W_49P_50I_52G_53H_54Y_55F_67L_, Q9UKT9] | -0.542 | -0.321 | -0.506 | -0.28
2 | FKCNVCGAEFTQKGNLLRHIKL [46F_47K_49N_50V_52G_53A_54E_55F_67L_, Q9UKT9] | -3.18 | -3.1 | -3.12 | -2.1
3 | FHCPICGATFTQKGNLLRHIKL [46F_47H_49P_50I_52G_53A_54T_55F_67L_, Q9UKT9] | 1.64 | 1.89 | 1.62 | 0.481
4 | FKCEVCGAPFTQKGNLLRHIKL [46F_47K_49E_50V_52G_53A_54P_55F_67L_, Q9UKT9] | 2.02 | 1.13 | -1.28 | 1.95
5 | FMCEVCGAPFTQKGNLLRHIKL [46F_47M_49E_50V_52G_53A_54P_55F_67L_, Q9UKT9] | 2.75 | 3.55 | 3.12 | 2.6
6 | FECEVCGAPFTQKGNLLRHIKL [46F_47E_49E_50V_52G_53A_54P_55F_67L_, Q9UKT9] | 1.65 | -1.41 | 0.683 | 1.6
7 | LHCPICGFFCTQKGNLLRHIKL [46L_47H_49P_50I_52G_53F_54F_55C_67L_, Q9UKT9] | 2.35 | 2.51 | 2.79 | 2.23
8 | LGCPICGFFCTQKGNLLRHIKL [46L_47G_49P_50I_52G_53F_54F_55C_67L_, Q9UKT9] | 3.27 | 2.15 | 2.31 | 1.94
9 | LCCPICGFFCTQKGNLLRHIKL [46L_47C_49P_50I_52G_53F_54F_55C_67L_, Q9UKT9] | 1.09 | 1.75 | 2.77 | 2.39
10 | LWCPICGFFCTQKGNLLRHIKL [46L_47W_49P_50I_52G_53F_54F_55C_67L_, Q9UKT9] | 2.66 | 3.04 | 2.81 | 2.05
11 | LSCPICGFFCTQKGNLLRHIKL [46L_47S_49P_50I_52G_53F_54F_55C_67L_, Q9UKT9] | 2.05 | 1.71 | 2.64 | 2.39
12 | LACPICGFFCTQKGNLLRHIKL [46L_47A_49P_50I_52G_53F_54F_55C_67L_, Q9UKT9] | 3.31 | 2.49 | 2.27 | 2.24
13 | FVCNQCGAAFTQKGNLLRHIKL [46F_47V_49N_50Q_52G_53A_54A_55F_67L_, Q9UKT9] | -2.28 | -0.788 | -0.293 | -0.146
14 | FTCNQCGRRFTQKGNLLRHIKL [46F_47T_49N_50Q_52G_53R_54R_55F_67L_, Q9UKT9] | -2.59 | -2.14 | -1.95 | -1.42
15 | FHCPICGRFFTQKGNLLRHIKL [46F_47H_49P_50I_52G_53R_54F_55F_67L_, Q9UKT9] | -0.744 | -1.72 | -0.739 | -1.66
16 | FKCEICGAPFTQKGNLLRHIKL [46F_47K_49E_50I_52G_53A_54P_55F_67L_, Q9UKT9] | 2.99 | 1.73 | -0.501 | 2.51
17 | FCCEICGAPFTQKGNLLRHIKL [46F_47C_49E_50I_52G_53A_54P_55F_67L_, Q9UKT9] | 3.63 | 2.99 | 1.57 | 2.05
18 | FSCEICGADFTQKGNLLRHIKL [46F_47S_49E_50I_52G_53A_54D_55F_67L_, Q9UKT9] | 0.281 | -0.67 | -0.225 | -0.832

Row | Sequence | log2 fold change of degron read counts [1] | log2 fold change of degron read counts [2] | log2 fold change of degron read counts [3] | log2 fold change of degron read counts (compound: thalidomide)
19 | FSCEICGAPFTQKGNLLRHIKL [46F_47S_49E_50I_52G_53A_54P_55F_67L_, Q9UKT9] | 3.54 | 2.69 | 1.29 | 1.99
20 | FCCEICGADFTQKGNLLRHIKL [46F_47C_49E_50I_52G_53A_54D_55F_67L_, Q9UKT9] | 0.103 | -0.401 | 0.273 | -0.00478
21 | FCCEQCGAPFTQKGNLLRHIKL [46F_47C_49E_50Q_52G_53A_54P_55F_67L_, Q9UKT9] | -0.706 | -2.38 | -1.75 | -1.28
22 | FHCNQCGRVFTQKGNLLRHIKL [46F_47H_49N_50Q_52G_53R_54V_55F_67L_, Q9UKT9] | -1.76 | -2.76 | -1.72 | -1.87
23 | FTCPQCGAAFTQKGNLLRHIKL [46F_47T_49P_50Q_52G_53A_54A_55F_67L_, Q9UKT9] | -0.476 | 0.413 | 1.73 | 0.798
24 | FRCEVCGAMFTQKGNLLRHIKL [46F_47R_49E_50V_52G_53A_54M_55F_67L_, Q9UKT9] | -0.953 | -0.985 | 0.652 | 0.605
25 | FCCDICGAKFTQKGNLLRHIKL [46F_47C_49D_50I_52G_53A_54K_55F_67L_, Q9UKT9] | 1.97 | 1.65 | -1.18 | 0.858
26 | FNCDICGAKFTQKGNLLRHIKL [46F_47N_49D_50I_52G_53A_54K_55F_67L_, Q9UKT9] | 0.554 | -1.18 | -2.65 | -2.02
27 | FTCDICGAKFTQKGNLLRHIKL [46F_47T_49D_50I_52G_53A_54K_55F_67L_, Q9UKT9] | -0.131 | 0.993 | -1.38 | 0.963
28 | FLCDICGAKFTQKGNLLRHIKL [46F_47L_49D_50I_52G_53A_54K_55F_67L_, Q9UKT9] | -0.855 | -1.86 | -1.23 | 0.0222
29 | FQCDICGAKFTQKGNLLRHIKL [46F_47Q_49D_50I_52G_53A_54K_55F_67L_, Q9UKT9] | -0.69 | 2.25 | -0.885 | 3.28
30 | FECDICGAKFTQKGNLLRHIKL [46F_47E_49D_50I_52G_53A_54K_55F_67L_, Q9UKT9] | -0.727 | -2.12 | -2.83 | 0.61
31 | FFCDICGAKFTQKGNLLRHIKL [46F_47F_49D_50I_52G_53A_54K_55F_67L_, Q9UKT9] | 3.35 | 3.15 | 0.231 | -0.76
32 | FYCDICGAKFTQKGNLLRHIKL [46F_47Y_49D_50I_52G_53A_54K_55F_67L_, Q9UKT9] | 3.2 | 3.32 | 0.608 | -0.632
33 | FKCDICGAKFTQKGNLLRHIKL [46F_47K_49D_50I_52G_53A_54K_55F_67L_, Q9UKT9] | -2.45 | -3.31 | -3.09 | -2.29
34 | FWCDICGAKFTQKGNLLRHIKL [46F_47W_49D_50I_52G_53A_54K_55F_67L_, Q9UKT9] | 3.22 | 3.7 | 0.265 | -0.173
35 | FMCDICGAKFTQKGNLLRHIKL [46F_47M_49D_50I_52G_53A_54K_55F_67L_, Q9UKT9] | -0.74 | -1.21 | -0.567 | -0.432
36 | FICDICGAKFTQKGNLLRHIKL [46F_47I_49D_50I_52G_53A_54K_55F_67L_, Q9UKT9] | -1.2 | 1.29 | -0.575 | 0.898

— the supplement of paper PMC12645437, “Orthogonal IMiD-Degron Pairs Induce Selective Protein Degradation in Cells” (ACS Chemical Biology, 2025)
